From PubChem BioAssay (EPA / NIEHS)
Records with an inconclusive call do not appear. Calls of active or inactive are those of the source. The calls were made as follows, unless noted: active = hit-call score of the fitted dose curve at least 0.9, where 1 is the maximum; inactive = score below 0.9.

Tests used:
[1] = target: Bile acid receptor (Homo sapiens) (UniProt Q96RI1); assay: ATG_FXR_TRANS: Attagene TRANS-FACTORIAL HepG2 Assay for Farnesoid X Receptor (FXR) (AID 2282979; active = hit-call score of the fitted dose curve at least 0.9, where 1 is the maximum;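 also: hits raise reporter mRNA above DMSO so AC50 marks FXR activation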); settings: HepG2 Attagene TRANS FXR-GAL4 reporter transcription
Outline: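 After 24 h chemical treatment of transfected HepG2 cells, GAL4-UAS reporter transcripts driven by an exogenous FXR-GAL4 fusion were measured by RT-PCR and capillary electrophoresis. Increases over DMSO were fitted.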

[2] = target: Oxysterols receptor LXR-beta (Homo sapiens) (UniProt P55055); assay: ATG_LXRb_TRANS: Attagene TRANS-FACTORIAL HepG2 Assay for human Liver X Receptor beta (LXRb) (AID 2282981; active = hit-call score of the fitted dose curve at least 0.9, where 1 is the maximum); settings: HepG2 Attagene TRANS GAL4-LXRb reporter, mRNA
Outline: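 Transient transfection HepG2 (multiplexed RTUs, GAL4-UAS); NR-Gal4 chimera; 24 h exposure; RNA → RT-PCR → 6-FAM primer extension → HpaI → CE; increase vs DMSO.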

[3] = ATG_M_32_TRANS: Attagene TRANS-FACTORIAL HepG2 Assay for M32 Transcription Factor (Internal Marker) (AID 2282984; active = hit-call score of the fitted dose curve at least 0.9, where 1 is the maximum;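 also: transcript level of a background control reporter unit measured by RT-PCR and capillary electrophoresis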); settings: HepG2 Attagene TRANS M32 internal marker reporter
Outline: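 Measures reporter mRNA induction in human HepG2 liver cells after 24 h chemical treatment. Transcripts from transiently transfected GAL4-UAS reporter units are amplified, fluorescently labelled and sized by capillary electrophoresis; gain of signal relative to DMSO.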

[4] = target: Nuclear receptor subfamily 4 group A member 2 (Homo sapiens) (UniProt P43354); assay: ATG_NURR1_TRANS: Attagene TRANS-FACTORIAL HepG2 Assay for human Nuclear Receptor Related Protein 1 (NURR1) (AID 2282985; active = hit-call score of the fitted dose curve at least 0.9, where 1 is the maximum); settings: HepG2 Attagene TRANS reporter, mRNA readout
Outline: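 Transient transfection of HepG2, human liver cells, with multiple GAL4-UAS reporter transcription units. Cells dosed 24 h, RNA isolated, reverse-transcribed, PCR-amplified, FAM-labelled, HpaI-digested, sized by capillary electrophoresis. DMSO served as negative control.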

[5] = target: Transcriptional activator Myb (Homo sapiens) (UniProt P10242); assay: ATG_Myb_CIS: Attagene CIS-FACTORIAL HepG2 Assay for human Myeloblastosis (Myb) Proto-Oncogene Transcription Factor (AID 2282986); settings: HepG2 Attagene CIS-FACTORIAL Myb reporter transcription; actives raise or lower the signal
Outline: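 Using HepG2 liver cells bearing transiently transfected cis-promoter reporter constructs, the assay measures induction or loss of reporter mRNA after 24 hours of dosing. Detection used fluorescently labeled RT-PCR products separated by capillary electrophoresis.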

[6] = target: Nuclear respiratory factor 1 (Homo sapiens) (UniProt Q16656); assay: ATG_NRF1_CIS: Attagene CIS-FACTORIAL HepG2 Assay for human Nuclear Respiratory Factor 1 (NRF1) Orphan Gene (AID 2282987); settings: HepG2 NRF1 cis-element reporter, Attagene multiplex; actives raise or lower the signal
Outline: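 Reporter mRNA induction or loss in HepG2 cells after 24 h dosing; cis-regulated reporter constructs report endogenous transcription-factor activity. Quantified by RT-PCR/capillary electrophoresis fluorescence, DMSO-referenced.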

[7] = ATG_NFI_CIS: Attagene CIS-FACTORIAL HepG2 Assay for human Nuclear Factor I (NFI) (AID 2282989); settings: HepG2 cis-regulatory reporter, NFI response element transcription; actives raise or lower the signal
Outline: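 Endogenous TF activity in HepG2 cells transiently transfected with cis-element-driven multiplexed reporter units, read 24 h after dosing. Reporter mRNA quantified by RT-PCR, 6-FAM labelling, HpaI digestion and capillary electrophoresis; bidirectional fit versus DMSO.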

[8] = target: Myc proto-oncogene protein (Homo sapiens) (UniProt P01106); assay: ATG_Myc_CIS: Attagene CIS-FACTORIAL HepG2 Assay for human Myelocytomatosis (Myc) Proto-Oncogene Transcription Factor (AID 2282990); settings: HepG2, Attagene cis-reporter transcription factor activity; actives raise or lower the signal
Outline: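 HepG2, transient MRTU transfection (cis promoters, endogenous TFs); 24 h dosing; TriZol RNA → oligo(dT) RT → PCR → 6-FAM primer extension → HpaI cut → CE. Bidirectional fit vs DMSO.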

[9] = ATG_NF_kB_CIS: Attagene CIS-FACTORIAL HepG2 Assay for human Nuclear Factor Kappa B (NF-kB) (AID 2282991); settings: HepG2 Attagene cis-factorial NF-kB reporter mRNA; actives raise or lower the signal
Outline: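 DMSO served as negative control and baseline for bidirectional curve fitting. Transiently transfected HepG2 cells were dosed for 24 h, then reporter transcripts were measured by RT-PCR with capillary electrophoresis detection.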

[10] = ATG_NRF2_ARE_CIS: Attagene CIS-FACTORIAL HepG2 Assay for human Nuclear Factor Erythroid 2 Related Factor 2 (NFR2) response to Antioxidant Response Elements (ARE) (AID 2282992); settings: HepG2 Attagene ARE/NRF2 reporter, transcription factor activity; actives raise or lower the signal;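 as to AC50: reporter mRNA level measured by RT-PCR and capillary electrophoresis fluorescence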
Outline: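 HepG2 cells transiently transfected with multiplexed cis-regulated reporter transcription units measure endogenous transcription factor activity. Reporter mRNA at 24 h is quantified by RT-PCR, fluorescent labelling and capillary electrophoresis, with bidirectional fitting relative to DMSO.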

[11] = ATG_Oct_MLP_CIS: Attagene CIS-FACTORIAL HepG2 Assay for human Octamer-Binding Transcription Factor (Oct) (AID 2282993); settings: HepG2 Attagene cis-factorial Oct reporter, mRNA; actives raise or lower the signal
Outline: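 HepG2 cells transiently transfected with cis-element-driven reporter transcription units (endogenous TF activity); 24 h compound exposure. Reporter mRNA quantified by RT-PCR, 6-FAM labelling, HpaI digestion and capillary electrophoresis; bidirectional fit versus DMSO baseline.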

[12] = BSK_3C_TissueFactor: BioMAP Diversity Plus: 3C Assay for Tissue Factor Biomarker Activity (AID 2282997); settings: BioMAP 3C HUVEC, tissue factor biomarker readout; actives raise or lower the signal
Outline: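 Endothelial monolayers (human umbilical vein, primary) are dosed, incubated 24 h, and assayed for Tissue Factor by ELISA; DMSO serves as negative control for bidirectional fitting.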

[13] = BSK_3C_uPAR: BioMAP Diversity Plus: 3C Assay for Urokinase-type plasminogen activator receptor (uPAR) Biomarker Activity (AID 2282998); settings: BioMAP 3C HUVEC, uPAR biomarker ELISA; actives raise or lower the signal
Outline: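 Primary human umbilical vein endothelial cells, 3C system; surface uPAR measured by ELISA 24 h after dosing. Cytotoxicity via SRB total protein in parallel cultures; bidirectional fit against DMSO.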

[14] = BSK_3C_VCAM1: BioMAP Diversity Plus: 3C Assay for Vascular cell adhesion molecule 1 (VCAM1) Biomarker Activity (AID 2282999); settings: BioMAP 3C HUVEC, VCAM1 ELISA, cytokine-stimulated; actives raise or lower the signal
Outline: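 Endothelial cells from human umbilical vein are treated with test chemical. At 24 h, VCAM-1 is measured by ELISA, and responses in either direction are fitted relative to DMSO.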

[15] = BSK_4H_Eotaxin3: BioMAP Diversity Plus: 4H Assay for Eotaxin 3 Biomarker Activity (AID 2283000); settings: primary human endothelial cells (HUVEC); actives raise or lower the signal;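 also: CCL26 protein level quantified by ELISA in parallel with SRB cytotoxicity check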
Outline: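 ELISA quantitation of CCL26 (Eotaxin-3) protein from chemically dosed human vascular endothelial cells at 24 h; increases and decreases both scored relative to DMSO-treated baseline.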

[16] = target: human Peroxisome Proliferator-activated Receptor alpha (PPARa), PPARA (gene 5465) (UniProt Q07869); assay: ATG_PPARa_TRANS: Attagene TRANS-FACTORIAL HepG2 Assay for human Peroxisome Proliferator-activated Receptor alpha (PPARa) (AID 2283001; active = hit-call score of the fitted dose curve at least 0.9, where 1 is the maximum)
Outline: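 Read-out is fluorescence of reporter cDNA fragments resolved by capillary electrophoresis after RT-PCR. Human HepG2 liver cells carried transfected PPARa-Gal4 chimera and GAL4-UAS reporter units, treated 24 h; activity scored as increase over DMSO.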

[17] = target: Hepatocyte nuclear factor 4-alpha (Homo sapiens) (UniProt P41235); assay: ATG_HNF4a_TRANS: Attagene TRANS-FACTORIAL HepG2 Assay for human Hepatocyte Nuclear Factor 4 alpha (HNF4a) (AID 2282982; active = hit-call score of the fitted dose curve at least 0.9, where 1 is the maximum); settings: HepG2 HNF4a transactivation reporter, mRNA readout
Outline: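 Readout is fluorescent reporter-transcript fragments resolved by capillary electrophoresis after RT-PCR from HepG2 cells dosed for 24 h. Cells carried transfected GAL4-UAS reporter constructs measuring exogenous NR-GAL4 chimera activity; DMSO served as baseline.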

[18] = target: Cellular tumor antigen p53 (Homo sapiens) (UniProt P04637); assay: ATG_p53_CIS: Attagene CIS-FACTORIAL HepG2 Assay for human p53 Transcription Factor (AID 2282994); settings: HepG2 p53 cis-element reporter, Attagene mRNA; actives raise or lower the signal
Outline: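 HepG2 cells transiently transfected with multiplexed cis-regulated reporter transcription units read endogenous TF activity. After 24 h compound exposure, reporter mRNA was quantified by RT-PCR, fluorescent labelling, HpaI digestion and capillary electrophoresis; bidirectional fits versus DMSO baseline.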

Sequence of human Peroxisome Proliferator-activated Receptor alpha (PPARa), PPARA (gene 5465) (Q07869 whole entry, looked up, the tested form may be a part): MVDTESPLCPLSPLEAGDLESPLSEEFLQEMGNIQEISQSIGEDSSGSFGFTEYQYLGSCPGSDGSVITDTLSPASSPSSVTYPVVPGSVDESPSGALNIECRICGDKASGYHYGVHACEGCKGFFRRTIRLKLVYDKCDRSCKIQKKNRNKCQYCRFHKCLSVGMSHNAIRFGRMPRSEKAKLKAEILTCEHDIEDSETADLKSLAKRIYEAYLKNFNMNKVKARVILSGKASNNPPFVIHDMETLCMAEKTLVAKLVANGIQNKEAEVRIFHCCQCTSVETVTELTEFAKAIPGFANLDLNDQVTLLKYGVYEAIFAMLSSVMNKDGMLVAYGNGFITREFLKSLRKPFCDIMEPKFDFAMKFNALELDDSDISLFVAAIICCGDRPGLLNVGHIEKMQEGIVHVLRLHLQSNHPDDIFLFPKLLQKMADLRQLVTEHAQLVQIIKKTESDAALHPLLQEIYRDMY
Sequence of Myc proto-oncogene protein (Homo sapiens) (P01106 whole entry, looked up): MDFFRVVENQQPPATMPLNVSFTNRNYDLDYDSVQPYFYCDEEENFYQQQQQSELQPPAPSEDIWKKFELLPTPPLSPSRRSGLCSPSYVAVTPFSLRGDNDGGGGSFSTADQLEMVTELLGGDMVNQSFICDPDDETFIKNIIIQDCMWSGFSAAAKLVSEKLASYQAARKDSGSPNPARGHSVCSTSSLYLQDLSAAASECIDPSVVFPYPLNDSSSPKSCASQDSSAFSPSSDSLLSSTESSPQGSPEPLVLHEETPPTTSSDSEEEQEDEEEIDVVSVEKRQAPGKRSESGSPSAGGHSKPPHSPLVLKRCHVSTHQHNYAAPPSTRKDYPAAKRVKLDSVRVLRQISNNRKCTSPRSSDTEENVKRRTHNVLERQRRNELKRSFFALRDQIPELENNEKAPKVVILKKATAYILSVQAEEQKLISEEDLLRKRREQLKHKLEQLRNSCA
Sequence of Nuclear respiratory factor 1 (Homo sapiens) (Q16656 whole entry, looked up): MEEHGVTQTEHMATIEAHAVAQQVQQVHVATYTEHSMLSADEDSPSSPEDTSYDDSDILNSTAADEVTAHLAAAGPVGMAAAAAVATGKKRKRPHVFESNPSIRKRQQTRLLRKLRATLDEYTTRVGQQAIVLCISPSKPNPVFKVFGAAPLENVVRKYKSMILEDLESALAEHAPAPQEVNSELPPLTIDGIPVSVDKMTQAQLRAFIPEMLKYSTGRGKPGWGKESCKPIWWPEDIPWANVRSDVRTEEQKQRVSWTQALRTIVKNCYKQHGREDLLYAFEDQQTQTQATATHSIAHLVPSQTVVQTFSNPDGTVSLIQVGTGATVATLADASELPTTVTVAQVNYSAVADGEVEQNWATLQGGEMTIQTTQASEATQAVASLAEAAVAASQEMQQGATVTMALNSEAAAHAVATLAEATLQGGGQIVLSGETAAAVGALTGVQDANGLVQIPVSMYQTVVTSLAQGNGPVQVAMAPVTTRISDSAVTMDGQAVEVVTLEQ
Sequence of Nuclear receptor subfamily 4 group A member 2 (Homo sapiens) (P43354 whole entry, looked up, the tested form may be a part): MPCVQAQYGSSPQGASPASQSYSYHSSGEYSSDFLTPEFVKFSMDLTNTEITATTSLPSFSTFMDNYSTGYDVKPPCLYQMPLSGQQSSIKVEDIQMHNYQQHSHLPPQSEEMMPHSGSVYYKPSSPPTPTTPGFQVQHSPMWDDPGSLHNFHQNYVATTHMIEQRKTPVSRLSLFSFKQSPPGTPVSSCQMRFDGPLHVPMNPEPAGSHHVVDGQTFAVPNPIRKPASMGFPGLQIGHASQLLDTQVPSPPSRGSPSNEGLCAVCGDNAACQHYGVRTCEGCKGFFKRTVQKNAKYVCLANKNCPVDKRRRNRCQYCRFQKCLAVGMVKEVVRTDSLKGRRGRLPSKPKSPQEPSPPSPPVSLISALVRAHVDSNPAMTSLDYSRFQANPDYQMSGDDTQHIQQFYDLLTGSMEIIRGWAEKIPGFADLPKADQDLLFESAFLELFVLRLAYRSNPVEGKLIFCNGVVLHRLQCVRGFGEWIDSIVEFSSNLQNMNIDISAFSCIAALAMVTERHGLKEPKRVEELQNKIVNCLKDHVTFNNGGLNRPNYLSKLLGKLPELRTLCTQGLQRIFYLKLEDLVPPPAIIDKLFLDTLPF
Sequence of Hepatocyte nuclear factor 4-alpha (Homo sapiens) (P41235 whole entry, looked up, the tested form may be a part): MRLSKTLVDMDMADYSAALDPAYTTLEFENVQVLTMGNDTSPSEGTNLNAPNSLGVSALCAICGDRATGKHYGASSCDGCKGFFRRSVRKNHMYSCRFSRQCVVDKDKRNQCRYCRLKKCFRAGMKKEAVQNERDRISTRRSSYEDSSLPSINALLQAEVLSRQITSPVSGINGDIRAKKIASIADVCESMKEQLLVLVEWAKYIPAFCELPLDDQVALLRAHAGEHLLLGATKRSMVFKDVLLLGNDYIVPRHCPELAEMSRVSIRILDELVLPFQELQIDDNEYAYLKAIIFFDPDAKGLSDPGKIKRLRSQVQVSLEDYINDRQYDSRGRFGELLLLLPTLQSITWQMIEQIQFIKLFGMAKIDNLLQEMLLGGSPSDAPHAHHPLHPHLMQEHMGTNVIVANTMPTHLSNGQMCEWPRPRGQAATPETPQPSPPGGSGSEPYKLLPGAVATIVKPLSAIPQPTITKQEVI
Sequence of Oxysterols receptor LXR-beta (Homo sapiens) (P55055 whole entry, looked up, the tested form may be a part): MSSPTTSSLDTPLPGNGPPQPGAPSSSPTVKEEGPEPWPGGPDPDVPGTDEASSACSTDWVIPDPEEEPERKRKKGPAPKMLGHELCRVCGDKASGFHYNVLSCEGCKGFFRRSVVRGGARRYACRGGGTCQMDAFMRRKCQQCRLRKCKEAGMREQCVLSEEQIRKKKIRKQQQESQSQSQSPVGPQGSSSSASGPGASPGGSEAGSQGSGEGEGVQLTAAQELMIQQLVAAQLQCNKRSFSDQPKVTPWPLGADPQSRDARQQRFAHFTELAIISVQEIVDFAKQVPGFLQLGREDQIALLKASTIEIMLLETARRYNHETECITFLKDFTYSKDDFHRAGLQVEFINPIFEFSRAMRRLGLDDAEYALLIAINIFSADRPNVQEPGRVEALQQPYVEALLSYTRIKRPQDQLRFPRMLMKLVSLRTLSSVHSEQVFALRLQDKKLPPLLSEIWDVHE
Sequence of Transcriptional activator Myb (Homo sapiens) (P10242 whole entry, looked up): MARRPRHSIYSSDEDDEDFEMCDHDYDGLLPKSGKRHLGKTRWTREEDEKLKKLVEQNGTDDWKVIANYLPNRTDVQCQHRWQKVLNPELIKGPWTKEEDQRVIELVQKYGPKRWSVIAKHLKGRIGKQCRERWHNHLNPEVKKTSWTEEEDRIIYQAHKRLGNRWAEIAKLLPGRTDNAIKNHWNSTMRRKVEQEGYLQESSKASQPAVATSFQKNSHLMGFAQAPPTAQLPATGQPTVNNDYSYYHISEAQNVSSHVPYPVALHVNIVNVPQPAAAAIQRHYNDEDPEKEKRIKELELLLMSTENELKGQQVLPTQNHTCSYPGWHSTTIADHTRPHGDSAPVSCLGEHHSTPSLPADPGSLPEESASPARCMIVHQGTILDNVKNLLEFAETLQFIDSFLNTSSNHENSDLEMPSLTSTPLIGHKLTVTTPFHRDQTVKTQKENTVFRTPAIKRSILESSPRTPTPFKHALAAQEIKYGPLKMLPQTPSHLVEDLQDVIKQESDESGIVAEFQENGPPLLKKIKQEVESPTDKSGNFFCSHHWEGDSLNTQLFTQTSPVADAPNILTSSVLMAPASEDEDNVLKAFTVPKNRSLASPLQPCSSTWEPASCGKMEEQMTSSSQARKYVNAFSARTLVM
Sequence of Bile acid receptor (Homo sapiens) (Q96RI1 whole entry, looked up, the tested form may be a part): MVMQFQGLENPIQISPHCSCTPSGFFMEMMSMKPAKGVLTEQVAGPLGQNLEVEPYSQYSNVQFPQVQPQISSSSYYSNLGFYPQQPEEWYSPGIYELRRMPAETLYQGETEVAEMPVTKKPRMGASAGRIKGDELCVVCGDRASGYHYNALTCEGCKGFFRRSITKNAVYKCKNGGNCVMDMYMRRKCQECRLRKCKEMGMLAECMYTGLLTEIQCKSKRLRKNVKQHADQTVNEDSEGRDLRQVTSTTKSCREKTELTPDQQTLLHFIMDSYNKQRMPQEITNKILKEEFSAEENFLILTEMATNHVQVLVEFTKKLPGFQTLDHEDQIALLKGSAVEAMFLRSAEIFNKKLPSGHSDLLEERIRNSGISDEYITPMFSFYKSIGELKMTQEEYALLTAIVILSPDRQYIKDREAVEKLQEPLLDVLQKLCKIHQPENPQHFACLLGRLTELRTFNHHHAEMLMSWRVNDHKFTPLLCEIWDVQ
Sequence of Cellular tumor antigen p53 (Homo sapiens) (P04637 whole entry, looked up): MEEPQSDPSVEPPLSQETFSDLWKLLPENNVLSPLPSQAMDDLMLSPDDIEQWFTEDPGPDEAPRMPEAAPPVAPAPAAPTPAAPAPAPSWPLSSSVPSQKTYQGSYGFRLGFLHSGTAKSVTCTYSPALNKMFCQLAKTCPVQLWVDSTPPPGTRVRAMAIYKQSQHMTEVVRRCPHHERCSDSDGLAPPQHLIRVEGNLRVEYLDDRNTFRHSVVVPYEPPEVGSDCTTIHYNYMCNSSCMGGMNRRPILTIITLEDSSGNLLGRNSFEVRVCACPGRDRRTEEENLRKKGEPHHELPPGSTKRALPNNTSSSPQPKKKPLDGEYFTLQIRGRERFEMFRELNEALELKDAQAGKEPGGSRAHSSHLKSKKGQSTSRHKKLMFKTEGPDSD

Structure (SMILES) | outcome [1] | outcome [2] | outcome [3] | outcome [4] | outcome [5] | outcome [6] | outcome [7] | outcome [8] | outcome [9] | outcome [10] | AC50 [11] | outcome [12] | outcome [13] | outcome [14] | outcome [15] | AC50 [10] | outcome [11] | outcome [16] | outcome [17] | outcome [18]
CSc1ccc(Oc2ccc(S(N)(=O)=O)cc2CN(C)C)cc1C | inactive | inactive | inactive | inactive | inactive | inactive | inactive | inactive | inactive | inactive | 33 µM (active) | inactive | inactive | inactive | inactive | – | – | – | – | –
CC(=O)OC1CC(C)OC(C)O1 (configuration not stated) | inactive | inactive | inactive | inactive | inactive | inactive | inactive | inactive | inactive | – | – | inactive | inactive | inactive | inactive | 68.9 µM (active) | inactive | – | – | –
N[C@@H](Cc1c[nH]c2ccccc12)C(=O)O | – | inactive | inactive | – | inactive | inactive | inactive | inactive | inactive | inactive | – | inactive | inactive | inactive | inactive | – | inactive | inactive | – | –
NC1CCCCC1 | – | – | – | – | inactive | inactive | inactive | inactive | – | inactive | – | inactive | inactive | inactive | inactive | – | inactive | inactive | inactive | –
CCCCCCCC(=O)OC | – | inactive | inactive | inactive | inactive | inactive | inactive | inactive | inactive | inactive | – | inactive | inactive | inactive | inactive | – | inactive | inactive | – | –
COc1ccc(C(=O)Nc2nc3ccccc3c(NCc3ccccc3)c2C#N)cc1 | – | inactive | – | inactive | inactive | inactive | inactive | inactive | – | – | 7.37 µM (active) | inactive | inactive | inactive | inactive | 0.952 µM (active) | – | inactive | inactive | inactive
O=C(O)CC(O)(CC(=O)O)C(=O)O | – | – | – | – | – | – | – | – | – | – | – | inactive | inactive | inactive | inactive | – | – | – | – | –
Cc1cc(SC2=C(O)C[C@@](CCc3ccc(N)cc3)(C(C)C)OC2=O)c(C(C)(C)C)cc1CO | – | inactive | inactive | – | inactive | inactive | inactive | inactive | inactive | – | – | inactive | inactive | inactive | inactive | 4.49 µM (active) | inactive | – | – | inactive
CCCC(=O)O | – | – | – | inactive | inactive | inactive | inactive | inactive | inactive | inactive | – | inactive | inactive | inactive | inactive | – | inactive | – | inactive | –
